Assay results: PubChem BioAssay (NCI)
The panel holds about 79,000 compounds, 15% with a hit somewhere; the sample as a whole holds those more often. Unmarked numbers belong to inactive results. Activity calls are given as the source filed them. Rule as the data show it: active = growth inhibition above about 70%; inactive = the rest.

Assay: NCI Yeast Anticancer Drug Screen. Data for the mec2-1 strain (AID 157)
Details: S. cerevisiae mec2-1 strain, at 50.0 µM (retest, dose inferred, filed as 5.0), active compounds read high
Procedure, shortened: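 Cells of the genetically defined mec2-1 yeast strain are incubated with test compound. Inhibition of growth is calculated against vehicle-treated controls.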

Row | SMILES | growth inhibition
1 | CCCNC(=O)OCc1ccc(NCCN(CC)CC)c2c(=O)c3ccccc3sc12 | -6%
2 | COc1cc(C(c2cc3c(cc2O)OCO3)N2CCCCC2)cc(OC)c1OC (centres undefined) | 20%
3 | Cc1cc2c(cc1Cl)Sc1nnc(C)n1S2(=O)=O | 59%
4 | O=C(Oc1cccc2cccnc12)c1ccccc1 | 98% (active)
5 | CCCCCCN(CCCCCC)CCC(=O)c1ccc2cc(Br)c3ccccc3c2c1 | 95% (active)
6 | Cc1c2cc(Cl)ccc2cc2c1ccc1ccccc12 | 6%
7 | O=C1OC(CCCl)(c2ccccc2)CC1CN1CCOCC1 (centres undefined) | 90% (active)
8 | CCOC(=N)CCCSSc1ccc(N=[N+]=[N-])cc1 | 99% (active)
9 | Cc1[nH]c2ccccc2c1/C=C1\C(=O)C2CCC1C2 (centres undefined) | 73% (active)
10 | O=C(O)c1ccc2c3c(ncnc13)-c1ccccc1C2=O | 98% (active)
11 | CCNCCNc1cc(O)c2c(c1O)C(=O)c1ccccc1C2=O | 98% (active)
12 | Nc1nc(N)c2nc(CNc3ccc(C(=O)NC(CCC(=O)O)C(=O)O)cc3)cnc2n1 (centres undefined) | 91% (active)
13 | COc1ccccc1OC(=O)Oc1ccccc1OC | -3%
14 | NNC(=O)c1c(SCc2ccccc2)nc2c3ccccc3ccn12 | 83% (active)
15 | N#CC1Oc2ccccc2N1C(=O)c1ccccc1 (centres undefined) | 7%
16 | O=C1C2=Cc3ccccc3CCN2c2ccccc21 | -6%
17 | Cc1cc([N+](=O)[O-])cc(Cl)c1O | 79% (active)
18 | Cc1c(Cl)cccc1N=NC(=O)NNc1cccc(Cl)c1C | 96% (active)
19 | CCC[CH2][Sn]1([CH2]CCC)[O]C(=O)CN=Cc2c(ccc3ccccc23)[O]1 | 74% (active)
